Dicer inh: blocks human Dicer maturation of pre-miR-21; cat-ELCCA pre-miR-21 Dicer processing, chemiluminescence; hits give high values; z-score at 25 µM; actives 6% (n = 47,000); AID 1347074; in the data active = z-score above about 3, passing the limit was not always enough;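 note: plate controls were vehicle for no effect and no enzyme for full effect; higher signal means more uncleaved substrate so more Dicer inhibition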
* hit, by the source's call. Shown is part of a subset that was picked to be rich in hits.

SMILES | Dicer inh
CC12N=NCC1C(=O)N(c1ccc(Cl)cc1)C2=O (centres undefined) | 3.05*
CCC(C)NC(=O)CN1C(=O)c2cccc3cccc1c23 (centres undefined) | 0.41
CCOC(=O)c1c(NC(=O)c2cccs2)sc2c1CCCC2 | -1.06
CCSC1=C(C#N)C(c2ccccc2C)C(C(=O)OC)C(=O)N1 (centres undefined) | -0.66
O=C(CN1CCCCC1)N1c2ccccc2CCc2ccccc21 | 1.29
CCOC(=O)/C(=C(/C)Nc1ccc(F)cc1)C1CC(=O)N(c2ccc(OC)cc2)C1=O (centres undefined) | 0.02
COc1cc(C(=O)NNC(=O)Cc2nc(-c3ccccc3)sc2C)cc(OC)c1OC | 0.28
S=C(NCCc1ccccc1)NC1CC2C=CC1C2 (centres undefined) | -0.15
CCCCn1c(SCC(=O)OC)nc2sc3c(c2c1=O)CCC3 | 4.28*
CCOc1cccc(C2c3c(oc4ccccc4c3=O)C(=O)N2Cc2ccc3c(c2)OCO3)c1 (centres undefined) | -0.13
COc1ccc(S(=O)(=O)Nc2nnc(C(C)C)s2)cc1 | 0.14
COC(=O)C1=C(Nc2ccccc2NS(=O)(=O)c2ccc(C(F)(F)F)cc2Cl)CSC1 | -0.77
COc1ccc(Nc2c(Cl)cc(OC)cc2Cl)cc1 | 3.39
CC12CN3CC(C)(CN(C1)C3c1ccc([N+](=O)[O-])o1)C2 (centres undefined) | 0.27
Cc1ccc(/C=N/NS(=O)(=O)c2ccc(C)cc2)cc1 | 0.17
O/N=C1\CCOc2ccc3ccccc3c21 | -0.27
O=S(=O)(O/N=C1\CCSc2ccc(F)cc21)c1ccc(Cl)cc1 | -1.56
COC(=O)c1sccc1N/N=C(\C#N)S(=O)(=O)c1ccc(Cl)cc1 | 1.1
Cc1ccc(-c2c3c(=O)n(C)c(=O)n(C)c3cn2C(C)(C)C)cc1 | 0.54
Cc1onc(-c2c(Cl)cccc2Cl)c1NC(=O)NNC(=S)NC(C)(C)C | -0.71
CCCN1C(=O)C(O)(CC(=O)c2ccncc2)c2ccccc21 (centres undefined) | -0.27
COc1ccc(OCC(O)Cn2c(C)[n+](C)c3ccccc32)cc1 (centres undefined) | 3.79*
O=C(COc1ccccc1)NC1CCSC1=O (centres undefined) | 3.41*
COc1cc(C(=O)NNC(=O)Nc2c(-c3c(Cl)cccc3Cl)noc2C)cc(OC)c1OC | -0.06
Oc1ccc2ccccc2c1C1Nc2cccc3cccc1c23 (centres undefined) | -2.61
SMILES | Dicer inh
CCOc1ccc(C2C(C(=O)OC(C)C)=C(C)NC3=C2C(=O)CCC3)cc1OC (centres undefined) | -0.46
COc1ccc(OC)c(C2C(C#N)=C3N=C(N)c4ccccc4N3C3=C2C(=O)CC(C)(C)C3)c1 (centres undefined) | 4.76*
COc1ccc(OCC(O)CNC2CCN(CC(O)COc3ccc(Cl)c(Cl)c3)CC2)cc1 (centres undefined) | -0.29
O=C(Cn1cc(C(=O)c2ccco2)c2ccccc21)NCCc1c[nH]c2ccccc12 | 4.01*
Cc1cccc(C)c1OCC(O)Cn1c(C)[n+](C)c2ccccc21 (centres undefined) | -0.63
CN(C)S(=O)(=O)N(Cc1ccc(C(C)(C)C)cc1)c1ccccc1 | -1.43
Fc1ccc(-c2nnc3ccc4ccccc4n23)cc1 | -0.03
FC(F)(F)c1cnc(N2CCN(Cc3c[nH]c4ccccc34)CC2)c(Cl)c1 | -1.59
CN(C)/C=C/C(=O)c1ccc(Cl)cc1 | -0.38
COc1ccc(CCN2C(=O)CSC2=Nc2ccc(Cl)cc2C)cc1OC | 2.28
CC(C)OC(=O)C1C(=O)CC(C)(O)C(C(=O)OC(C)C)C1c1cccc(F)c1 (centres undefined) | 1.18
O=[N+]([O-])c1cc(F)ccc1/C=C/N1CCCC1 | 1.19
CCCN1C(=O)C2(/C(=C(/O)c3ccccc3)C(=O)C(=O)N2CC2CCCO2)c2ccccc21 (centres undefined) | 1.47
CCOC(=O)c1noc(C)c1-c1csc(N/N=C/c2ccccc2)n1 | 0.39
Cc1ccc2c(c1)-c1cc(C)nn1C(c1sccc1C)N2 (centres undefined) | 0.99
Cn1ncc2c(-n3ncc(C#N)c3N)ncnc21 | 0.99
Cc1ccccc1OC1C(=O)N(Cc2ccc3c(c2)OCO3)C1c1ccc(F)cc1 (centres undefined) | 1.47
Nc1nc(Nc2ccc(F)cc2)sc1C(=O)c1ccccc1 | 4.25*
O=C1c2ccccc2C(=O)N1CNc1ccc(Oc2ccccc2)cc1 | 3.83*
CCOC(=O)C(NCCc1ccccc1)(NC(=O)c1ccccc1Cl)C(F)(F)F (centres undefined) | 0.12
O=C(CC1CCCCCCCCCCC1)N1CCOCC1 | 1.01
O=C(Nc1cccc(Cl)c1)c1nn2c(C(F)(F)F)cc(-c3ccco3)nc2c1Cl | 3.98*
CNc1ncnc(SC(C)C)c1[N+](=O)[O-] | -1.45
COc1ccc(/C(C)=N/OC(=O)c2c(-c3ccccc3Cl)noc2C)cc1CN1CCOCC1 | 0.29
Cc1ccc(S(=O)(=O)CCN(Cc2cccnc2)C(=O)c2ccccc2)cc1 | 0.21
SMILES | Dicer inh
CN1CN=C(SCc2ccc(Cl)cc2)NC1 | 0.6
Nc1nc(-c2cccnc2)nn1S(=O)(=O)c1ccccc1 | 0.34
C=CCOC(=O)n1c(SC)nc2ccccc21 | 3.12*
COc1ccc(Cc2nnc(Nc3ccc(C)cc3)o2)cc1OC | 1.56
Cc1[nH]c2ccccc2c1C(=O)CN1CCN(Cc2ccc3c(c2)OCO3)CC1 | 3.34*
COc1ccc(-n2c(-c3cc(-c4ccccc4)sc3N)n[nH]c2=S)cc1 | 5.42*
Fc1ccc(/C=N/Nc2nc(-c3ccccc3)cs2)cc1 | 6.78*
COc1ccc(Nc2nc(Cl)nc(Nc3ccc(OC)cc3)n2)cc1 | -0.67
CC1=NN(c2ccccc2)C(C2=C(C)CCCC2(C)C)C1 (centres undefined) | 3.23*
O=C(c1ccc(Cl)cc1)N1CCc2sccc2C1c1ccc(C(F)(F)F)cc1 (centres undefined) | -1.51
CC1(C)Cc2c(sc3[nH]c(=O)n(CC(=O)O)c(=O)c23)CO1 | 3.92*
CC1(C)CC(=O)C=C(Sc2ccc(C#N)cc2[N+](=O)[O-])S1 | 0.96
O=C1NC(=S)C(Nc2ccccc2)S1 (centres undefined) | 2.37
CCOC(=O)c1c(NC(=O)COc2ccc(Br)cc2)sc(C)c1C | -0.07
COC(=O)C1=C(C)NC2=C(C(=O)CC(c3ccccc3)C2)C1c1ccc(Br)cc1 (centres undefined) | 1.27
Cn1c(=O)c2c(nc(CN3CCOCC3)n2CC(=O)C(C)(C)C)n(C)c1=O | 1.3
Cc1cccn2c(=O)c(NC(=O)c3ccccc3)cnc12 | 3.55
O=C(O)c1cc(-c2cccc(O)c2)nc2ccc(Br)cc12 | 0.32
O=[N+]([O-])C1=Cc2cc(Cl)ccc2OC1c1c(Cl)cccc1Cl (centres undefined) | 2.31
Cc1nnc(SCc2cc(=O)n3c(nc4ccccc43)[nH]2)s1 | -1.88
COc1ccccc1C1CC(=O)C2=C(C1)NC(C)=C(C(=O)OC(C)C)C2c1coc2ccccc2c1=O (centres undefined) | 0.03
O=C(NCC1CC1)c1ccccc1NS(=O)(=O)c1cc(Cl)c(Oc2ccc([N+](=O)[O-])cc2Cl)c(Cl)c1 | 3.33*
CC(=O)N1N=C(c2cccs2)CC1c1cn(-c2ccccc2)nc1-c1cccs1 (centres undefined) | -2.28
O=C1CC(c2ccccc2)Oc2ccccc21 (centres undefined) | 0.24
O=C(CSc1ncn[nH]1)c1ccc(O)cc1O | -0.31
CS/C(=C(/C#N)S(=O)(=O)C(C)C)N1CCCCC1 | 4.23*
Cn1c([N+](=O)[O-])cnc1C=Nc1ccc(Oc2ccc(F)cc2)nc1 | -0.01
c1ccc(CSc2nnnn2-c2ccccc2)cc1 | -1.29
COc1ccc2nc(SCC(=O)N3CCN(S(=O)(=O)c4ccccc4)C3)[nH]c2c1 | 0.36
COc1ccc(-c2cc(=O)c3cc(Cl)ccc3o2)cc1 | -1.02

Bioassay records (PubChem)
